Compound activity: PubChem, National Center for Advancing Translational Sciences (NCATS)
L3MBTL1 block = blocks human L3MBTL1. Q9Y468. AlphaScreen L3MBTL1–H3K9me1 peptide binding. Potency, µM (series often up to 57.1 µM), hits mostly inhibitors. actives 0.66% (n = 230,000). AID 485360; further: nearly all actives have a fitted effect of over 60% in size
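L3MBTL1 50 nM + b-AHA-H3(1-15)K9me1 75 nM, 30 min RT; compound added, 30 min RT; streptavidin donor/Ni-chelate acceptor beads 10 ug/mL each final, 30 min RT dark; AlphaScreen read.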
HP1b binding inh = inhibitors of HP1-beta chromodomain binding to methylated histone tails; P83916; AlphaScreen HP1-beta / biotin-H3K9me3 peptide binding; Potency, µM (series often up to 114 µM), most hits filed as inhibitors; actives 0.56% (n = 390,000); AID 540317; further: nearly all actives have a fitted effect of over 70% in size
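HP1-beta protein (50 nM final) preincubated 30 min at room temperature with biotinylated H3(1-18)K9me3 peptide (50 nM) in PBS pH 7.4, 0.01% Tween-20, then compound added for 30 min. AlphaScreen streptavidin donor/nickel chelate acceptor beads (10 ug/mL final), 30 min dark, luminescence read.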
BAZ2B block = inhibitors of human BAZ2B bromodomain; Q9UIF8; AlphaScreen BAZ2B-H3K14Ac peptide displacement; Potency, µM (highest dose often 114 µM), actives largely listed as inhibitors; actives 4.4% (n = 360,000); further: nearly all actives have a fitted effect of over 60% in size
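AlphaScreen displacement of biotin-H3(5-23)K14Ac peptide (50 nM final) from BAZ2B (50 nM final) in PBS pH 7.4, 0.01% Tween-20; complex preformed 30 min RT, then compounds (top 110 uM) 30 min RT, beads 20 min dark.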
G9a block = G9a (human) methyltransferase inhibition | G9a H3K9 monomethylation, AlphaScreen, 2 h | AID 504332 | Potency, µM (top dose mostly 102 µM), actives largely listed as inhibitors | actives 8.8% (n = 350,000); further: nearly all actives have a fitted effect of over 75% in size
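G9a (20 nM) preincubated 15 min RT with compounds, then 500 nM biotinylated H3K9 peptide and 20 uM SAM added; 2 h RT reaction. Monomethyl-H3K9 product detected by AlphaScreen with anti-H3K9me1 antibody, streptavidin donor and anti-rabbit IgG acceptor beads.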
GLS inh = inhibitors of human glutaminase (GLS); actives 0.21% (n = 410,000); GLS enzymatic activity, qHTS titration; Potency, µM (series often up to 45.5 µM), most hits filed as inhibitors
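Glutamate formation by hKGA was monitored fluorometrically using coupled glutamate oxidase, HRP and Amplex Red. Substrate was added as 1 mM L-glutamine solution; incubation was 30 min at RT after an initial read.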
JMJD2A Tudor inh = blocks the human JMJD2A Tudor domain; O75164; AlphaScreen JMJD2A-Tudor / H3K4me3 peptide binding; Potency, µM (series often up to 114 µM), most hits filed as inhibitors; actives 4.4% (n = 390,000); AID 504339; further: nearly all actives have a fitted effect of over 50% in size
Target sequence (O75164 whole entry, looked up, the tested form may be a part): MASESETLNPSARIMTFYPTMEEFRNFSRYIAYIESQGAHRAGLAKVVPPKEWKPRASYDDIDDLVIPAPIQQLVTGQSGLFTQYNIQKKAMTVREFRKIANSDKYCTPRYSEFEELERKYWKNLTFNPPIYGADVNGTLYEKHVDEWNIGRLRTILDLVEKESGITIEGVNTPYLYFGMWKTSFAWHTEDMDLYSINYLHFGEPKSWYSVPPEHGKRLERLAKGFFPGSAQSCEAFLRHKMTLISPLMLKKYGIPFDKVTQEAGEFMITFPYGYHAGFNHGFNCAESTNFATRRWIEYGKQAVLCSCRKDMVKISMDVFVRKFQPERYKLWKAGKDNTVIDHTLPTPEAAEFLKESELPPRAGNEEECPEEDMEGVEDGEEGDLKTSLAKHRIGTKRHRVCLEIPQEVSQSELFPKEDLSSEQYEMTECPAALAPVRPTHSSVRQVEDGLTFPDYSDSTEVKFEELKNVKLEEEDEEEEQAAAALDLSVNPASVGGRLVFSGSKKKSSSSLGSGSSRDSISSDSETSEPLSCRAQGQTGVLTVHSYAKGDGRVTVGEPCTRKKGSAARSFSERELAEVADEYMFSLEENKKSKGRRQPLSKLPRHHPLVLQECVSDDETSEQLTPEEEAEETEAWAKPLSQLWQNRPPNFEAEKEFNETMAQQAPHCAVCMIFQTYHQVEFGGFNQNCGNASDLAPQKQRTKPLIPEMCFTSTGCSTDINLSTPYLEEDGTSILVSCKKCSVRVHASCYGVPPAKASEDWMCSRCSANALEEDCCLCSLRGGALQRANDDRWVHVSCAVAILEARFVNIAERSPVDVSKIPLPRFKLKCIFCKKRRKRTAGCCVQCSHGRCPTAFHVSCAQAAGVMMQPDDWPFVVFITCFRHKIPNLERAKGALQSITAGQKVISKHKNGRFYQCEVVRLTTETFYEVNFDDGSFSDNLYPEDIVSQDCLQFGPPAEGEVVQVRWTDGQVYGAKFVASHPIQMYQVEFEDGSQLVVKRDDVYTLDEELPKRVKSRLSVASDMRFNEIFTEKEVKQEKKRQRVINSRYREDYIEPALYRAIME
A number is an active result; 0 = inactive; ? = inconclusive; - = not tested or not shown; ! = not active in a repeat; [ ] = dose if it differs, or a comment. Compounds with a hit are over-represented: about 10% of the library has one in this group of screens. The call rests on the fitted dose curve; in most records, active means well fitted curve in the direction sought with a large enough effect; inconclusive means small, poorly fitted or top-dose-only effect, or another doubt; inactive means no such curve, though single readings can be large; an effect the other way counts as inactive or inconclusive.

SMILES	L3MBTL1 block	HP1b binding inh	BAZ2B block	G9a block	GLS inh	JMJD2A Tudor inh
CC(C)COc1ccc(C(=O)OCCN2CCCCC2)cc1	-	0	0	0[2.33 µM]	0	0
COc1cccc(/C=C2/C(=O)NN(c3ccc(C)c(C)c3)C2=O)c1	0	0	0	45µM	0	0
O=C(O)c1ccc(-c2sc(Nc3ccccc3)n[n+]2-c2ccc(F)cc2)cc1	0	0	0	40µM	0	0
Cc1ccccc1NC1=C/C(=N\S(=O)(=O)c2ccc(C(=O)O)cc2)c2ccccc2C1=O	-	44.7µM	12.6µM	31.6µM	0	39.8µM
O=C(Nc1nc2n(n1)C(c1ccc(F)cc1)C=C(c1ccc(Cl)cc1)N2)c1ccco1 (stereo not given)	-	0	0	?	0	0
CCc1ccc2nc(N3CCC(C(=O)NCCC(C)C)CC3)sc2c1	-	0	0	14.1µM	0	0
Cc1[nH]c2ccccc2c1C(Nc1nccs1)c1ccncc1 (stereo not given)	0	0	?	0	0	0
O=C(Nc1nc(-c2ccccn2)cs1)c1cccc(S(=O)(=O)N2CCOCC2)c1	?	0	28µM	?	0	50µM
COc1ccc(NC(=O)C2CCCN2S(=O)(=O)c2ccc3c(c2)CCCC(=O)N3)cc1Cl (stereo not given)	-	0	0	0	0	0
Nc1nc(-c2ccc(Oc3ccccc3)cc2)c(CC(=O)O)s1	-	0	0	32µM	0	0
COc1ccc(Br)c(C(=O)Nc2cc3c(cc2N2CCCCC2)n(C)c(=O)c(=O)n3C)c1	-	0	0	0	0	0
COc1ccc(CCNCc2ccc3c(c2)n(C)c(=O)n3C)cc1OC	-	0	?	0	0	0
Cc1nn(CC(=O)Nc2cc(F)ccc2F)c(=O)c2cccn12	-	0	0	0	0	0
CCOC(=O)c1ccc(NC(=O)c2cc(=O)c3ccc(C)c(C)c3o2)cc1	-	0	0	0	0	0
O=C(CCN1C(=O)/C(=C/c2ccc(F)cc2)SC1=S)NCCCn1ccnc1	-	0	?	50µM	0	0
COc1ccc(OC)c(Nc2nc(-c3sc(N)nc3C)cs2)c1	0	?	45µM	32µM	0	50µM
CCc1nc2ccc(C(=O)NCc3ccc(N(C)C)cc3)cc2nc1CC	-	0	?	3.55µM	0	0
CC12CN3CC(C)(CN(C1)C3c1ccc3ccccc3c1O)C2=O (stereo not given)	0	0	0	1.58µM	0	?
CCOC(=O)N1CCN(Cc2nc3cc([N+](=O)[O-])ccc3n2C(C)C)CC1	-	0	0	0	0	0
COCC(=O)Oc1c(Sc2ccc(C)cc2)c(C)nn1C(C)(C)C	-	0	0	?	0	0
Cc1ccc(NC(=S)NNC(=S)Nc2ccc(C)cc2)cc1	-	0	-	-	0	0
COc1ccc(CCNc2ncnc3c2c(-c2ccccc2)cn3-c2cccc(Cl)c2)cc1OC	-	0	0	0	0	0
CN(CC(=O)Nc1ccc(N2CCOCC2)cc1)CC(=O)Nc1ccc(Cl)cc1[N+](=O)[O-]	0	?	56.2µM	56.2µM	0	?
S=c1[nH]nc(CCCc2n[nH]c(=S)o2)o1	-	?	0	-	0	2.8µM
COc1cc(C(=S)N2CCOCC2)cc(OC)c1OC(=O)c1ccc(F)cc1	0	?	?	-	0	0
SMILES	L3MBTL1 block	HP1b binding inh	BAZ2B block	G9a block	GLS inh	JMJD2A Tudor inh
O=C(NCC(c1ccc(Cl)cc1)N1CCCCC1)c1ccccc1 (stereo not given)	-	0	0	0	0	0
CN1C(=O)c2ccc(NC(=S)NC(=O)C(C)(C)C)cc2C1=O	0	0	0	45µM	0	0
Cc1coc2c(C)c3oc(=O)c(CCC(=O)NCCCn4ccnc4)c(C)c3cc12	-	0	0	0[12.7 µM]	0	0
Cc1ccc2oc(Nc3nc(-c4ccccc4)cc(=O)[nH]3)nc2c1	0	0	?	79µM	0	?
CC1=C(C(=O)OCc2ccccc2)C(c2ccc(-c3ccccc3)cc2)NC(=O)N1CCCCCC(=O)O (stereo not given)	0	0	50.1µM	35.5µM	0	?
COC(=O)C1=C(C(=O)OC)[C@@H]2N(C)c3ccc(OC)cc3[C@@]23C[C@@H](C(=O)OC)N(C(=O)c2ccc(Br)cc2)C3=N1	-	0	20µM	?	0	13µM
COc1ccc(-c2[nH]c(-c3ccccc3)nc2SCC(=O)Nc2nccs2)cc1	?	0	?	11.2µM	0	?
O=C(C1CCCCC1)N(CCN1CCN(c2ccccc2CO)CC1)c1ccccn1	-	-	-	0	-	-
N#C/C(=C\c1cc(O)c(O)c(O)c1)C(N)=O	0	?	0	-	0	3.5µM
COc1cc(C2CC(=O)Nc3c2c(=O)n(C)c(=O)n3C)cc(OC)c1OC (stereo not given)	-	0	0	0	0	0
COc1ccc(/C(O)=C2/C(=O)C(=O)N(CCN3CCOCC3)C2c2cccnc2)cc1OC (stereo not given)	0	0	0	?	0	?
CCCn1c2ccc(F)cc2c2nnc(SCCN(CC)CC)nc21	-	0	0	0	0	?
CCN1CC(CN(C)Cc2nc(-c3ccc(C(F)(F)F)cc3)oc2C)CC1=O (stereo not given)	0	0	0	-	0	0
COC(Cc1n[nH]c(=S)n1-c1ccccc1)OC	0	0	0	0	0	17.8µM
CC(C)COC(=O)CNc1n[nH]c(=S)[nH]c1=O	-	0	0	0[12.7 µM]	0	50µM
CCCN1C2=C(C(=O)CC(C)(C)C2)C(c2ccc(F)cc2)C2=C1c1ccccc1C2=O (stereo not given)	-	?	?	11µM	0	0
CN(C)CCN=Cc1c(O)n(Cc2ccc3c(c2)OCO3)c(=O)c2ccccc12	-	0	?	50.1µM	0	?
Oc1ccc(Cl)cc1C1C=C(c2ccc3c(c2)OCO3)NC(c2cc(Br)ccc2F)N1 (stereo not given)	-	0	-	-	-	?
O=S(=O)(NC1CCCC1)c1ccc(S(=O)(=O)NC2CCCC2)cc1	0	0	0	0	0	0
Cc1n(CC(O)COCc2ccccc2)c2ccccc2[n+]1C (stereo not given)	0	0	56µM	0	0	0
COc1ccc(-n2c(COc3ccc(Cl)cc3)nnc2SCc2ccc(C#N)cc2)cc1	-	0	0	0[12.7 µM]	0	0
COc1ccc(N2CCN(C(=O)COC(=O)c3cccc(S(=O)(=O)Nc4cccc(C)c4)c3)CC2)cc1	0	0	0	10µM	0	?
Cc1ccc(CCC(=O)Nc2ccc(C#N)cc2)o1	-	0	0	40µM	0	0
CCC(C(=O)NCCc1ccc(Cl)cc1)n1ccc2cc(S(=O)(=O)N3CCCCC3)ccc21 (stereo not given)	-	0	0	0	0	0
COc1ccc2nc(C)cc(SCC(=O)OC(C)C)c2c1	?	0	0	0	0	0
CCOc1ccccc1C(=O)NCc1ccc2c(c1)CCN2C(C)=O	-	0	0	0	0	0
